GAA850 FXN act – frataxin GAA850 promoter activation; actives 0.56% (n = 360,000); AID 540364; activation, % at 6 µM; HEK293 lucGAA850 FXN promoter luciferase reporter, 24 h; percent of 10 µM SAHA response;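 active = activation above the average of all compounds screened plus 3 SD, cutoff fixed separately per campaign, cut at about 7.5% in these data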;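 also: 0% = DMSO wells and 100% = 10 µM SAHA wells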
MITF TRPM1 HTS – increases MITF-driven TRPM1 promoter luciferase signal; SK-MEL-5 TRPM1-promoter luciferase, 24 h; % of positive control, neutral wells = 0; activation, % at 12.5 µM; actives 0.75% (n = 300,000); AID 588334;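 active = mean activation of at least 80% with every replicate also reaching 80%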;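 also: 0% = neutral control wells and 100% = parthenolide positive control wells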
esBAF inh – inhibitors of esBAF chromatin remodeling in mouse ES cells; Bmi1-luciferase knock-in reporter, 24 h; 100% = twice the neutral-well signal; reporter increase, % at 12.5 µM; actives 2% (n = 350,000); AID 602393; in the data active = activation above about 40%;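 also: 0% = median of the plate's neutral control wells and 100% = double that signal; a rise in the Bmi1 reporter signal indicates esBAF inhibition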
Wnt bcat act – Wnt/beta-catenin pathway activation; Wnt/beta-catenin reporter cell assay, activator, plate reader; activation, % at 9.35 µM; actives 1.2% (n = 300,000); AID 743398; in the data active = activation above about 30%, passing the limit was not always enough;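 also: 0% = neutral control wells and 100% = positive control wells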
An asterisk follows results filed as active; ? = inconclusive; . = no result shown; ! = a repeat was not active. Shown are actives, neighbours in structure and some others; about 2.8% of the full set was active somewhere.

SMILES	GAA850 FXN act	MITF TRPM1 HTS	esBAF inh	Wnt bcat act
Cc1cccc(Oc2coc3cc(OC(=O)c4cncc(Br)c4)ccc3c2=O)c1	-1.0	1.8	34.3*	3.4
O=C(C[C@H]1CC[C@@H](NS(=O)(=O)c2ccccc2)[C@@H](CO)O1)N1CCc2ccccc2C1	.	.	1.6	.
Cc1nc2ccc(NC(=O)Cc3cccs3)cc2s1	2.1	88.1*	70.8*	61.3*
Cc1ccc([C@H]2C[C@H](O)[C@@H](n3cc(C4CC4)nn3)CN2Cc2cccs2)cc1	2.2	.	46.9*	1.4
O=C(O)c1ccc(COc2ccc3c(c2)CCC3)cc1	-1.5	24.5	.	33.0*
Cc1c(/C=N/Nc2ccc(C(=O)O)cc2)c2ccccc2n1C	6.8	90.3*	66.7*	1.8
Cc1cccc(N2C(=O)N3[C@H](c4ccc(F)cc4)[C@@H]4C(=O)N(C5CCCCC5)C(=O)[C@@H]4[C@]3(Cc3ccc(Cl)cc3)C2=O)c1	4.7	-13.3	-6.1	-4.6
CCC(=O)N1CCc2cc(-c3csc(NC(=O)c4ccco4)n3)ccc21	0.8	61.6	44.7*	4.9
Cc1ccc(-c2cc(C(=O)NC3CCCC3)no2)cc1	4.2	125.0*	39.1	28.7
C[C@@H]1CN([C@@H](C)CO)S(=O)(=O)c2ccc(/C=C/c3ccccc3)cc2O[C@H]1CN(C)C(=O)c1ccccc1	.	.	-1.2	.
COc1cccc(C(C)(O)c2nc(-c3ccc4ccccc4c3)cs2)c1 (configuration not stated)	0.9	.	15.9	7.8
COc1ccc(-c2ccc(-c3noc(C)n3)c(OC)n2)cc1	1.9	90.9*	?	.
O=C(NC1CCCCC1)c1cc(-c2cccs2)on1	4.4	?	44.6*	37.4*
C/C=C/c1ccc([C@H]2[C@@H](CO)N(c3ncc(CC)s3)[C@H]2C#N)cc1	.	.	-0.4	.
Cc1ccc(NC(=O)CS(=O)c2ccccc2N)c(C)c1 (configuration not stated)	4.7	14.4	50.4*	-2.9
CNC[C@@H]1Oc2ccc(NS(=O)(=O)c3ccc(OC)cc3)cc2CC(=O)N([C@@H](C)CO)C[C@@H]1C	.	.	1.0	.
COc1ccc(C2=NNC(=O)C2(C)Br)cc1 (configuration not stated)	0.3	-4.5	.	51.2*
C[C@@H](NC(=O)C[C@@H]1C=C[C@H](NC(=O)C2CCC2)[C@@H](CO)O1)c1ccccc1	.	.	0.7	.
O=C(C[C@H]1C[C@@H]2c3cc(NC(=O)Nc4ccccc4F)ccc3O[C@@H]2[C@H](CO)O1)NCc1ccc2c(c1)OCO2	.	.	-3.6	.
O=C1NC2(C=Cc3c(ccc4ccccc34)O2)Oc2ccccc21 (configuration not stated)	8.6*	21.2	3.5	0.4
C[C@@H]1CN([C@H](C)CO)C(=O)c2cc(NC(=O)CCC(F)(F)F)ccc2O[C@H]1CN(C)C(=O)Nc1ccccc1	.	.	-4.4	.
O=C(/C=C/c1ccc(F)cc1)c1ccccc1Br	9.3*	21.4	.	28.2
COc1ccc(NC(=O)c2cc(C3CC3)on2)c(OC)c1	2.0	.	53.3*	-3.1
N#C/C(=C(/O)CN1CCCCC1)c1nc(-c2ccc(Cl)cc2)cs1	0.4	37.6	59.9*	.
CCOc1ccc(/C=N/N(C)c2ccccc2)cc1OC	6.2	108.9*	85.6*	.
SMILES	GAA850 FXN act	MITF TRPM1 HTS	esBAF inh	Wnt bcat act
O=C(Nc1cccc(Cl)c1)N[C@H]1CC[C@H](CCNC(=O)C2CC2)O[C@@H]1CO	.	.	-3.4	.
O=S(=O)(Cc1cc(-c2ccc(Cl)cc2)no1)c1ccccc1	2.9	?	51.0*	-3.6
CCOC(=O)c1cnc2c(ccc3ccccc32)c1N	5.5	.	45.4*	10.3
Cc1cccc(C(=O)Nc2ccc(C(=O)/C=C/c3cccnc3)cc2)c1	14.6*	-26.5	42.3*	.
C[C@@H]1CN([C@@H](C)CO)C(=O)c2cccc(NS(=O)(=O)c3ccc(Cl)cc3)c2O[C@@H]1CN(C)C(=O)NC1CCCCC1	.	.	12.8	.
COc1ccc(/C=C/C(=O)c2ccc[nH]2)c(OC)c1OC	1.2	.	46.7*	21.9
CCOC(=O)c1cc2c(s1)-c1c(C)cccc1OC2	2.7	.	64.2*	15.6
CC(C)(C)C(=O)/C=C/c1ccc(Oc2ccccc2)cc1	3.8	78.7	34.0	32.6*
Cc1cc(C(=O)Nc2cccc3cccnc23)ccc1[N+](=O)[O-]	3.1	4.8	49.0*	7.9
O=C(Nc1ccccc1Cl)O/N=C/c1ccc(F)cc1	3.4	8.6	.	-0.3
COc1cc(/C=C(/C#N)C(=O)Nc2ccccc2)c(Br)cc1OCc1ccc(C(=O)O)cc1	0.4	12.0	8.0	13.5
CN(C)c1ccc(C(=O)/C=C/c2ccccc2)cc1	6.3	?	68.2*	.
O=C(NNC(=S)Nc1cccc(Cl)c1)c1ccccc1	4.9	33.3	?	17.5
Cc1ccc(/C=C/C(=O)c2ccc(O)cc2)cc1	1.5	72.6	.	0.1
COc1ccc(-c2cnc3c(c2)C(=O)N([C@@H](C)CO)C[C@H](C)[C@@H](CN(C)C(=O)C2CCC2)O3)cc1	.	.	2.5	.
S=C(NCCc1ccccc1)Nc1ncccn1	4.3	55.3	29.8	-1.2
CCCCCn1cnc2c(sc3nc4c(cc32)CSC(C)(C)C4)c1=O	1.7	94.1*	38.9	.
CNc1ccc(/C=C/C(=O)c2ccc(C)cc2)cc1[N+](=O)[O-]	3.1	-2.3	.	-1.8
C[C@@H]1CN([C@H](C)CO)C(=O)c2cc(NS(=O)(=O)c3ccc(F)cc3)ccc2O[C@@H](C)CCCCO[C@@H]1CN(C)C(=O)CCC(F)(F)F	.	.	-2.8	.
COc1ccc(NC(=O)CCS(=O)(=O)c2ccc3c(c2)CCN3C(C)=O)cc1	1.0	-5.7	-3.0	-2.5
Cc1ccc2oc(Nc3nc(C)c(C)c(C)n3)nc2c1	2.6	.	.	40.9*
C[C@H]1CN([C@@H](C)CO)C(=O)c2cc(NC(=O)CCCN(C)C)ccc2O[C@H]1CN(C)C(=O)Nc1cccc2ccccc12	.	.	2.4	.
C[C@]12CC[C@H]3C(=CCc4cc(O)ccc43)[C@@H]1CCC2=O	2.4	36.6	30.9*!	0.2
COc1cc(/C=N/N(c2ccccc2)c2ccccc2)ccc1O	-0.8	.	-6.5	-0.3
N/C(=N\OC(=O)c1ccccc1Cl)c1cccnc1	2.6	31.1	22.3	.
SMILES	GAA850 FXN act	MITF TRPM1 HTS	esBAF inh	Wnt bcat act
O=C(C[C@H]1C[C@@H]2c3cc(NC(=O)c4ccc5c(c4)OCO5)ccc3O[C@@H]2[C@H](CO)O1)NC1CCCCC1	.	.	7.9	.
O=C(Nc1ccc2c(c1)OCCO2)c1ccccc1Cl	1.8	.	-10.0	40.1*
Cc1ccc2oc(C(=O)Nc3nonc3C)c(C)c2c1	0.6	74.5	36.3	12.4
O=C(Nc1ccc(Cl)cn1)c1cc2c(s1)-c1ccccc1OC2	6.3	74.4	?	17.8
Cc1ccc(/C=N/Nc2nc3ccccc3s2)o1	4.0	21.0	.	35.2*
NCC[C@@H]1CC[C@H](NC(=O)Nc2ccc(F)cc2)[C@@H](CO)O1	.	.	-2.7	.
O=[N+]([O-])c1ccccc1C=NN1CCCCCC1	0.2	19.3	46.7*	7.7
COc1cccc(NC(=O)Cn2nnc(C(=O)Nc3ccccc3)c2N)c1	-1.7	.	.	.
